Reference: PubChem BioAssay AID652136 (The Scripps Research Institute Molecular Screening Center, 2013)
In all, about 2,400 compounds went through this assay and about 1,900 (79%) were called active.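 How the source made its calls: active means inhibition above the mean of all tested compounds plus 3 SD (cut at about 3% in these data); inactive means the rest.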 The set was probably picked from earlier hits. The list is a sample of the results.

Test: StAR reporter signal changes without DAX1, counter-screen for DAX1 inhibitor project, cell-based, luminescence, AF-2 mutant SF-1, transactivation (AID 652136);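 further: 0% = DAX-1 transfected cells with DMSO and 100% = cells without DAX-1 with DMSO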
Details: HEK293 StAR-luciferase, SF-1 AF2 mutant, at 6.8 µM, hits give high values

With OC(c1ccccc1)c1nc(-c2cnc3ccccc3c2)cs1 (configuration not stated) as the compound, how does the inhibition read?
Its inhibition is 6.87% (active).

With Cc1ccc(-c2nc3ccc(Br)cn3c2Cc2ccccc2C(F)(F)F)cc1 as the compound, how does the inhibition read?
Its inhibition is 3.81% (active).

With O=C(NCCOc1ccccc1)c1ccccc1F as the compound, how does the inhibition read?
Its inhibition is 6.6% (active).

Which inhibition does the source give for O=C(Nc1ccc2c(c1)CCC2)c1ccc(Br)s1 here?
The inhibition was 5.35% (active).

With O=C(Nc1ccccc1)Nc1nc2ccccc2s1 as the compound, how does the inhibition read?
The inhibition was 10.3% (active).

With O=C1C(C=NCC2CCCO2)=C(O)c2ccccc21 (configuration not stated) as the compound, how does the inhibition read?
The inhibition was 4.34% (active).

For O=C(NC(=S)Nc1ccc(Cl)cc1Cl)C1CC1, which inhibition is on record?
Its inhibition is 3.76% (active).

For O=C(Nc1ccc(Cl)c(Cl)c1)c1ccccc1NC(=O)C1CC=CCC1C(=O)O (configuration not stated), which inhibition is on record?
The inhibition was 4.5% (active).

With Cc1cc(N)n2nc(-c3ccc(C(C)(C)C)cc3)cc2n1 as the compound, how does the inhibition read?
The inhibition was 8.64% (active).

With O=C(NC(=S)NC1CCCCC1)c1ccc(Cl)cc1 as the compound, how does the inhibition read?
The inhibition was 4.24% (active).

With COc1ccc(C(=O)NCC[N+](C)(C)C)cc1 as the compound, how does the inhibition read?
Its inhibition is 1.97% (inactive).

Which inhibition does the source give for CN(C(=O)c1cc2c(=O)n3ccccc3nc2s1)C1CCCCC1 here?
The inhibition was 3.77% (active).

Which inhibition does the source give for Cc1ccc(S(=O)Cc2ccc(C(=O)N3CCN(C4CCCCC4)CC3)o2)cc1 (configuration not stated) here?
Its inhibition is 2.33% (inactive).

For O=C(Nc1ccc2ccccc2c1[N+](=O)[O-])c1ccccc1, which inhibition is on record?
Its inhibition is 6.14% (active).

Which inhibition does the source give for CCOc1cccc(/C=C/c2ccc3ccccc3n2)c1OC(C)=O here?
Its inhibition is 2.8% (inactive).

With Nc1ccc(C(=O)Nc2ccccc2N)cc1 as the compound, how does the inhibition read?
Its inhibition is 42.6% (active).

With O=C(CCc1ccccc1)Nc1ncc([N+](=O)[O-])s1 as the compound, how does the inhibition read?
Its inhibition is 1.92% (inactive).

Which inhibition does the source give for CCOc1ccc(-c2nnc(-c3ccco3)o2)cc1 here?
The inhibition was 3.8% (active).

Which inhibition does the source give for O=c1c2c(nc3n1CCCCC3)sc1c(O)cccc12 here?
Its inhibition is 7.48% (active).

Which inhibition does the source give for COc1ccc(-c2csc(Nc3ccccn3)n2)cc1 here?
Its inhibition is 5.68% (active).

For C/C(=N\NC(=O)c1ccccc1F)c1ccccn1, which inhibition is on record?
Its inhibition is -9.06% (inactive).

For Cc1ccc(C(=O)NNC(=O)c2ccc3c(c2)OCCO3)cc1, which inhibition is on record?
Its inhibition is 2.35% (inactive).

With O=C(Nc1ncccc1O)c1ccc(S(=O)(=O)N2CCCC2)cc1 as the compound, how does the inhibition read?
Its inhibition is 5.53% (active).

Which inhibition does the source give for O=C(c1cc(-c2cccs2)on1)N1CCCCC1 here?
Its inhibition is 4.85% (active).

With COC(=O)c1sc(NC(=O)c2ccc(OC)cc2OC)nc1C as the compound, how does the inhibition read?
The inhibition was 3.15% (active).

With COc1ccc(OCc2cc(C(=O)N3CCCC3)no2)c2ccccc12 as the compound, how does the inhibition read?
The inhibition was 6.26% (active).

For COc1ccc2nc(SCc3ccccc3)nc(C)c2c1, which inhibition is on record?
The inhibition was 8.35% (active).

With COc1ccc(-c2cn3ccsc3n2)cc1 as the compound, how does the inhibition read?
The inhibition was 6.15% (active).

For Nc1ccc2nn(-c3ccc(Cl)cc3)nc2c1, which inhibition is on record?
The inhibition was 10.2% (active).

With CCCc1cc(C(=O)Nc2ccc(C(=O)OC)cc2)cs1 as the compound, how does the inhibition read?
Its inhibition is 3.67% (active).

Which inhibition does the source give for COc1ccccc1-c1cc(C(=O)N2CCCCC2)no1 here?
The inhibition was 7.48% (active).

Which inhibition does the source give for COc1ccc(-c2csc(-c3cccs3)n2)cc1OC here?
The inhibition was 5.61% (active).

Which inhibition does the source give for COc1ccc(/C=C/C(=O)Nc2ccc(C34CC5CC(CC(O)(C5)C3)C4)cc2)cc1OC here?
The inhibition was -4.01% (inactive).

With O=C(c1cnn2ccccc12)N1CCc2ccccc21 as the compound, how does the inhibition read?
Its inhibition is 6.23% (active).

For CCOC(=O)c1c(S(=O)(=O)Nc2ccc(CN3CCC(C)CC3)cc2)c(C)n(C)c1C, which inhibition is on record?
The inhibition was 1.43% (inactive).

For O=C(Nc1ncccc1O)c1ccc(C(=O)c2ccccc2)cc1, which inhibition is on record?
The inhibition was 35.8% (active).

For CC[C@]1(O)C[C@@H]2CN(CCc3c([nH]c4ccccc34)[C@@](C(=O)OC)(c3cc4c(cc3OC)N(C)[C@H]3[C@@](O)(C(=O)OC)[C@H](OC(C)=O)[C@]5(CC)C=CCN6CC[C@]43[C@@H]65)C2)C1, which inhibition is on record?
Its inhibition is -6.49% (inactive).

Which inhibition does the source give for Nc1c(C(=O)Nc2ccc3c(c2)OCCO3)nnn1Cc1ccccc1 here?
Its inhibition is 7.14% (active).

With Cn1ccnc1SCC(=O)Nc1ccc2c(c1)OCCO2 as the compound, how does the inhibition read?
The inhibition was 5.39% (active).

For O=c1c2c(nc3cc(-c4cccc(Cl)c4)[nH]n13)CCCC2, which inhibition is on record?
Its inhibition is 5.64% (active).

With O=C(c1cc(-c2ccccc2O)on1)N1CCCC1 as the compound, how does the inhibition read?
Its inhibition is 7.17% (active).

For Cc1ccnc(NC(=O)CNC(=O)c2ccccc2)c1, which inhibition is on record?
Its inhibition is 2.35% (inactive).

With Cc1ccnc(NC(=O)CCNS(=O)(=O)c2ccc(C)c(C)c2)c1 as the compound, how does the inhibition read?
The inhibition was 9.35% (active).

For C=CCn1c(SCC(=O)Nc2ccc(NC(C)=O)cc2)nc2sc(C)c(C)c2c1=O, which inhibition is on record?
Its inhibition is -2.48% (inactive).

With Brc1ccc2nc(N3CCCC3)sc2c1 as the compound, how does the inhibition read?
Its inhibition is 4.08% (active).

With CCSc1nnc(NC(=O)c2ccc(C)cc2)s1 as the compound, how does the inhibition read?
The inhibition was 6.21% (active).

Which inhibition does the source give for CC(C)c1ccc(Nc2ncccc2C#N)cc1 here?
Its inhibition is 5.42% (active).

Which inhibition does the source give for S=C(c1ccc(-c2ccccc2)o1)N1CCCCC1 here?
The inhibition was 5.47% (active).

Which inhibition does the source give for C(=N\Nc1ccc2ccccc2n1)/c1ccc2c(c1)OCO2 here?
Its inhibition is 2.84% (inactive).

For Cc1nc(NC(=O)c2ccc3c(c2)OCCO3)ccc1Br, which inhibition is on record?
Its inhibition is 7.07% (active).

Which inhibition does the source give for O=[N+]([O-])c1ccc2oc(-c3cccc(O)c3)nc2c1 here?
The inhibition was 8.65% (active).

For CN1CCN(c2ccc(NC(=O)c3ccc4c(c3)OCCO4)cc2Cl)CC1, which inhibition is on record?
Its inhibition is 4.72% (active).

For COc1ccc(-c2cn3ccc(C)cc3n2)cc1, which inhibition is on record?
Its inhibition is 3.87% (active).

For O=C(O)c1ccc(N/N=C/c2cn(-c3ccccc3)nc2-c2cccs2)cc1, which inhibition is on record?
Its inhibition is 6.77% (active).

For COC(=O)Nc1nc2ccc(C(=O)C3CC3)cc2[nH]1, which inhibition is on record?
The inhibition was -5.19% (inactive).

With O=C(NCC1CCCO1)c1cc2c(s1)CCCC2 (configuration not stated) as the compound, how does the inhibition read?
The inhibition was 4.63% (active).

Which inhibition does the source give for CC(C)c1ccc(C=NNc2ccc([N+](=O)[O-])cn2)cc1 here?
The inhibition was 7.98% (active).
